# Key:
# Assay in all cases: PBM binding z-score (relative to random genomic background probes); higher = stronger binding; sequences stand for … in GC…GCGATTGACAGCGTAGAATGAAGG
# [1] = system: RARb homodimer (NR concentration 270 nM)
# Outline: (§1)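 Binding z-scores were set against random background probes. The data came from custom Agilent 4×180K protein-binding microarrays carrying double-stranded probes with 34-nt variable regions, incubated 1 h with ligand-free nuclear receptor dimers. Partner-specific antibodies detected binding, and scanned fluorescence was regression-normalized.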
# [2] = system: RARg:RXRa (NR concentration 270 nM, RXRa partner concentration 90 nM)
# Outline: as §1
# [3] = system: RARg homodimer (NR concentration 270 nM)
# Outline: as §1
# [4] = system: RXRa DBDmut IVT, anti-RXR (DBD mutation: RXRa K156A/R161A, NR concentration 90 nM)
# Outline: as §1
# [5] = system: RXRa homodimer (NR concentration 180 nM)
# Outline: as §1
# [6] = system: THRa:RXRa (NR concentration 90 nM, RXRa partner concentration 90 nM)
# Outline: as §1
# [7] = system: THRa homodimer (NR concentration 90 nM)
# Outline: as §1
# [8] = system: VDR homodimer (NR concentration 270 nM)
# Outline: as §1
Sequence,PBM binding z-score [1],PBM binding z-score [2],PBM binding z-score [3],PBM binding z-score [4],PBM binding z-score [5],PBM binding z-score [6],PBM binding z-score [7],PBM binding z-score [8]
ATCCCAAGGTGATCGTGAGGTCGTTGATACTAAC,1.61,1.97,0.447,0.515,1.21,3.42,2.59,2.9
CGTCCAAGGTCAAGGTCAGAGAAAGAGACTCGAA,4.83,6.78,7.97,3.66,6.72,4.16,3.41,3.04
TCTAGTTGGTCAAAGGTCACACGCTCGAAATGCG,5.31,7.41,6.67,1.72,8.75,4.01,2.09,2.92
TAATATAGGTAAAAGGTGAAAGTCGGTGTGGTAA,2.01,2.15,1.32,0.341,2.95,1.87,0.816,0.638
CCTATTGGGCCATCAGGTCATTGATATCAACGTT,2.49,2.26,1.88,0.643,1.39,3.3,2.98,1.87
CCGACTGGGGCAGAATGGTTACCATACCATCCGG,-0.435,0.00778,0.0342,-0.908,-0.122,-0.891,-0.862,-0.629
CCTCGGAGGACAACAGGCGGTCAGAGCTGCCAGA,1.43,1.07,1.63,-0.164,-0.341,0.64,-0.125,-0.0839
TTACCAAGGTGAGCTGAGGTCGTTGACCCAACTC,2,1.58,0.471,0.101,2.03,4.79,2.16,1.65
ATATGTAGGCTATCGGGTCATTCAGTTTGCGCAT,2.23,2.01,1.52,1.1,2.08,2.91,1.79,3.16
GCTTGTAGAGCAAGGTTAAGAAAGACTAAGCTAA,-0.118,0.204,0.162,-0.22,0.282,0.745,-1.02,-0.25
AGTCAAAGTTGACTAGGTAACGTAAGATTCAGCT,0.0886,0.519,0.771,0.028,0.242,0.477,-0.555,-0.638
ATCTCTAGGTAAAATTTCAGTGAATCCCGAGGAT,-0.0962,0.558,0.537,0.113,0.367,0.328,0.331,-0.51
TCATATAGGTAAAGGTGAACGTCGAACGATATGA,1.73,1.71,1.52,0.894,2.17,1.5,-0.0395,-0.239
TCATATAGGTAAAGGTGAAAGTCGAACGATATGA,1.71,1.65,1.43,0.845,2.33,1.38,-0.106,0.236
CGAACTAGATCATTGACAGGACAGTGAATAGTAA,0.278,0.201,0.25,0.0168,0.337,0.239,0.557,0.205
GCGACTGGGGCAAAACAGGTTACCATAAGGTTGG,1.31,0.535,0.627,-0.186,0.658,2.3,0.0603,-0.526
CCACCAAGGTGAACAAGGTCGTTGATTACTATTC,2.39,2.05,1.62,1.32,2.07,3.42,2.4,3.07
TCTGCTAGCTCAGTTGGTCAGCTAACGAGCTGCC,-1.04,-0.955,-0.903,-0.192,-1.34,-1.6,-1.25,-1.56
CAAACTAGGTCAAAGGTCAAAGGCGAGCCAACCA,5.32,9.06,7.75,3.02,10.4,4.91,1.64,3

Sequence,PBM binding z-score [1],PBM binding z-score [2],PBM binding z-score [3],PBM binding z-score [4],PBM binding z-score [5],PBM binding z-score [6],PBM binding z-score [7],PBM binding z-score [8]
AGTCAATGTTCACTAGGTAACGTAAGATTCAGCT,0.00708,0.177,0.455,0.313,0.0273,0.29,0.282,-0.164
TTAGCAAGGTGAAAGGTCGTTGATGCACGCCTTG,2.23,4.16,1.75,0.67,5.52,3.02,0.254,1.18
GTAACAAGGTGAATAGGTCGTTGATGAGTAGGCG,1.9,2.74,1.68,0.149,2.29,2.06,0.594,0.415
TGAATGAGGTTAAAGATTAGGGAACGTGGCGTCG,0.481,1.91,1.29,1.09,2.89,2.37,0.417,0.533
ATCTCTAAGTAAAGTTCAGTGAAAGATCGATAGA,2.32,1.98,2.42,1.71,1.26,0.85,-0.131,2.32
TCTTGTAAATCAGCAGGTTAAGAAAGCTGGCCAA,-0.0241,-0.0885,-0.347,0.924,0.361,0.32,-0.393,-0.269
CAAACTAGGTCAAGAGGTCAATGTCCGCTTCCCG,5.98,7.68,7.46,2.81,7.85,4.21,2.55,4.02
TCTTGTAGATCAACAGGAAGTTAAGAAAGATCGA,-0.828,-0.328,-0.339,0.508,-0.0187,-0.307,-1.05,-0.551
GGAACGAAGGCATTCGAGTTGATAGCATGGCGAT,-0.976,-0.479,-0.164,-0.552,-0.562,0.655,-1.68,-0.0499
ACTAGGAGGCCAAGTTTGGGTCACTCAAACAAAG,2.66,3.46,2.56,0.0297,1.08,2.74,1,0.935
TAGCCTAGGTCATGGGCCAGTACACCACGCGAAC,2.88,4.3,4.65,0.275,3.7,2.99,1.48,0.985
CTAGCAAGGTGAACAAGGTCGTTGATTACTATTC,1.77,1.68,1.5,1.25,2.1,3.18,1.45,2.32
CCTACTGGGCCCAAAAGGTCATTGATGCCGATAA,4.35,4.87,4.11,-0.121,5.65,3.15,0.687,1.84
TCTAGCAGGCCAGAGGTTCACTCAAGAGGTACGG,0.483,0.466,0.306,0.415,0.756,0.0642,-0.939,1.54
TCATATAGGTAAAGGTGAAAGCCGAACGATATGA,1.16,1.44,1.18,0.508,1.93,1.47,-0.707,-0.196
CCGACTGGGGCAGATAGGTTACCATACCATCCGG,0.817,0.424,0.518,-0.658,0.262,-0.181,-0.391,-0.573
GATACAGGGTCAAGGCCCGAGTACGCGTATTGAT,3.19,5.42,5,2.42,5.69,3.47,0.807,2.35
ATCGAAACGTCGAGGTGAGTATAGAGAAAGGGAA,-0.0564,0.238,0.317,-0.787,0.266,1.03,-0.0731,-0.175
TTACCAAGGTGAAGGTCGTTGAGCCCTCTGTAGA,1.79,1.3,1.08,0.1,1.59,2.14,0.652,0.688

Sequence,PBM binding z-score [1],PBM binding z-score [2],PBM binding z-score [3],PBM binding z-score [4],PBM binding z-score [5],PBM binding z-score [6],PBM binding z-score [7],PBM binding z-score [8]
GCTTGTAGATCAAGGATAAGAAAGACTAAGCTAA,-1.36,-0.352,-0.0867,-0.727,-0.555,0.0456,-0.696,-0.57
GGAACGAGGGCAAAGTAGATAGCATCTGTCGACG,0.856,1.46,1.74,2.46,1.05,0.805,-0.36,0.946
CCTATTTGGTCAAGGTCACACACGCTATAGGTAC,4.51,4.63,4.57,2.35,4.55,4.2,4.49,3.03
CCGAGTAGGTTATGGGGCATTGAGGCAACGGTGA,1.14,0.411,0.507,-0.0381,0.499,0.886,0.453,-0.13
ACTACCAGGCCAAGGGTCACTCAAGATTAGTCCG,4.07,4.15,3.87,0.629,4.2,3.3,1.15,2.13
TCGAGTAGGTTACCAATGGGGTATTCAGCTTTCT,0.128,0.0634,0.354,0.563,0.443,0.253,-0.473,-0.39
AGAATGAGGTTAAGATGAGGGAAACAGAATACAT,1.16,2.21,1.62,1.17,2.38,2.61,0.911,0.657
CGAACTAGGGCATTGACAGGACAGTGAATAGTAA,0.812,1.07,1.13,0.467,0.388,0.559,-0.0936,0.137
TCGAGTAGGTTCGGGGCATTCAGAATGGCGTCGA,-0.0297,-0.387,-0.609,0.913,-0.159,0.428,-0.274,1.09
ATATGTAGATTACATCCGGGTCATTCAGGCTATG,2.23,1.66,1.21,1.02,2.2,3.14,2.27,2.43
GCTCGGAGGACATGGTCAGAGCTTTGTCCGTAGA,0.143,-0.271,0.158,-0.383,-0.444,0.524,-0.306,-0.849
GCTAGTTGGTCAGTAAAAGGTTACACACCGGTCG,2.7,2.11,1.34,0.00211,1.59,1.42,0.424,0.234
ACAGACAGGTGAGTGAAGGTAATTCAGCTGGACG,-0.0285,0.335,0.578,-0.442,0.191,1.25,-0.521,-0.158
TCTATTAGTTGATTAGGGCAAGCGAAACAGCGGA,0.589,0.429,0.466,0.689,0.305,0.409,0.23,0.398
CCTATTAGTTGAGCATAAGGGCAACCGAAGCTCG,1.42,0.728,0.652,0.381,0.162,1.58,0.923,0.43
ACTATTAGGTGACTTAGGGCAACCGATACGACGC,1.39,1.18,1.29,0.234,0.903,2.76,0.89,-0.344
ACTCGGAGGACAAGGGTCAGAGCTACGCCAGTGA,3.36,3.88,3.19,0.24,2.82,2.28,0.361,1.05
GCGACTGGGGCATCTGCAGGTTACCATAACTTAA,1.06,1.21,0.411,-0.0161,0.555,1.14,-0.146,-0.456
GTACCAAGGTGAATAGGTTGTTGATGAGTAGGCG,0.824,1.07,0.763,0.247,0.717,1.55,0.782,0.391
